Reference: PubChem BioAssay (NCI)
The panel holds about 83,000 compounds, 20% with a hit somewhere; the sample as a whole holds those more often.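 Testing used 96-well plates and a 48-hour single-concentration exposure. Example: -40 means 40% of the starting cells died.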 A number with no mark means an inactive call. Activity calls are given as the source filed them. The calls were made as follows: active = growth percent below 10; inactive = the rest.

The compounds below were run on HOP-92 NSCLC (assay: NCI-60 one-dose screen, 48 h (100 = growth as untreated, 0 = no growth, -100 = all killed)). Settings: 10 µM unless noted.

`COc1cc(C(=O)n2nc(N3CCN(C)CC3)c3cc(N)ccc32)cc(OC)c1OC` was tested. Which growth did it give?
The growth was 43%.

How did the growth turn out when `O=C1N[C@@H]2NC(=[N+]3CCOCC3)N[C@@H]2N1` was run?
The growth was 120%.

With `N#Cc1c(N)nnn1Cc1cc(=O)oc2c1ccc1ccccc12` as the compound, how does the growth read?
The growth was 87.8%.

With `COc1cc(OC)cc(C2=C3CC[C@@H]4[C@H](CC[C@]5(C)C(=O)CC[C@@H]45)C3=CC3C(O)c4cccnc4N4C(=O)COC234)c1` (some centres not stated) as the compound, how does the growth read?
Its growth is 104%.

Which growth does the source give for `C=C(C)[C@@H]1CC[C@]2(C(=O)N3CCN(C)CC3)CC[C@]3(C)[C@H](CC[C@@H]4[C@@]5(C)CC(=C/c6ccncc6)/C(=N/O)C(C)(C)[C@@H]5CC[C@]43C)[C@@H]12` here?
Its growth is 56.7%.

For `CN1CCN(Cc2ccc3c(NNC(=O)c4ccccc4)nc4cc(F)ccc4n23)CC1`, which growth is on record?
The growth was 50.7%.

How did the growth turn out when `CCOC(=O)c1c2c(n3ccc(C)cc13)C(=O)c1ccccc1C2=O` was run?
Its growth is 87.8%.

`CCCC(=O)NC(c1ccc2c(c1)OCO2)c1ccc2cccnc2c1O` (configuration not stated) was tested. Which growth did it give?
Its growth is 31.4%.

For `Cc1nc2sc(C(=O)Nc3ccccc3)c(N)c2cc1C(=O)c1ccccc1`, which growth is on record?
The growth was 59.8%.

Which growth does the source give for `COC(=O)c1ccc2c(c1)C(=O)c1c-2n(CCCN)c(=O)c2cc([N+](=O)[O-])ccc12` here?
The growth was -88.1% (active).

For `CO[C@]12C=C/C(=C(/C(=O)OCc3cccnc3)C(=O)CCCCCCCC[C@@]3(OC)C=C/C(=C(/C(=O)OCc4cccnc4)C(=O)CCCCCCCC1)O3)O2`, which growth is on record?
The growth was 2.61% (active).

How did the growth turn out when `Brc1c2c(c(Br)c3ccccc13)CCCC2` was run?
Its growth is 80.9%.
